Assay outcomes from PubChem.
Hits are enriched below; roughly 3.1% of the tested compounds scored in any of these assays.
miR-122 sensor = miR-122 Renilla sensor signal increase in Huh7, primary screen, miR-122 inhibitor project, cell-based, single point, plate reader. Huh7 miR-122 Renilla luciferase sensor, 48 h; neutral wells = 0, positive control = 100. actives 0.3% (n = 340,000). activation (reporter increase), % at 12.5 µM;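 active means mean replicate activation score at least 90 and every replicate individually at or above 90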;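 further: higher luciferase means less miR-122 activity so hits act as miR-122 inhibitors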
PAX8 inh HTS = inhibitors of PAX8-driven TPO luciferase reporter, primary screen, RMG-I cells, single concentration. SteadyGlo, 24 h. inhibition, % at 12.6 µM. actives 1.2% (n = 360,000). AID 652154, 2013;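 active means mean replicate inhibition at least 60% with every replicate also reaching 60%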;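 further: luciferase light reporting Pax8 driven TPO promoter activity; plate controls were median of neutral control wells for no effect and mitoxantrone controls for full effect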
Statin myotox sup = suppressors of statin myotoxicity in C2C12 myotubes, primary screen, cell-based, single point, plate reader. C2C12 myotubes + simvastatin, ATP luminescence, 48 h; scaled: DMSO 0, geranylgeraniol control 100. rescue of ATP level, % at 7.49 µM. actives 0.78% (n = 330,000);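 active means mean ATP rescue above about 67%, or every replicate alone reaching that limit, limit read from the data, passing the limit was not always enough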;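 further: myotubes were challenged with 10 µM simvastatin during compound exposure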
GSIS activator = GLuc luminescence reporter in INS-1E cells, primary screen for activators of glucose-dependent secretion of insulin; INS-1E GLuc reporter insulin secretion, 2-3 h; activation, % at 16.6 µM; actives 0.61% (n = 370,000);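 active means lowest replicate activation of at least 40%, so every replicate reaches that level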;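 further: 0% = median of neutral control wells and 100% = median of IBMX positive control wells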
EWS-Fli inh = EWS/Fli-driven NR0B1 reporter inhibitors, primary screen, A673 cells, NR0B1 luciferase, luminescence, MLPCN library | viability-normalised | inhibition, % at 12.6 µM | actives 0.67% (n = 350,000) | AID 651661, 2012;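 active means mean inhibition of at least 50% after viability correction, with every replicate also passing that limit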;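 further: firefly luciferase signal divided by Alamar Blue viability fluorescence both relative to DMSO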
Env fusion inh = inhibitors of HIV-1 Env-driven cell-cell fusion, primary screen, HeLa-JRFL effector, CEM21 target cells, luciferase | inhibition, % at 12.3 µM | actives 1.1% (n = 360,000) | AID 651610, 2012;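 active means mean replicate inhibition score of at least 50 and every replicate individually at or above 50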;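 further: 0% = plate neutral controls and 100% = maraviroc near 300 nM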
Starred values were filed as active, the others as inactive; i = inactive; / = not tested or not shown; [ ] = remark or other dose.

SMILES | miR-122 sensor | PAX8 inh HTS | Statin myotox sup | GSIS activator | EWS-Fli inh | Env fusion inh
COc1cc(/C=C(\C#N)C(=O)N2CCOCC2)ccc1OCc1ccccc1 | / | -86.7 | / | -6.6 | -50.4 | -2.2
Cc1ccc(Sc2cc(NCCCO)c([N+](=O)[O-])c3nonc23)cc1 | -2.8 | 10.6 | 102.3* | -53.9 | 17.2 | -3.8
COc1ccccc1CCNCc1ccc(OC)c(OCc2ccccc2)c1 | -8.1 | / | -38.0 | -16.6 | / | 73.8*
CN(C)C(=O)C[C@@H]1CC[C@@H](NC(=O)C2CC2)[C@@H](CO)O1 | / | / | 2.7 | 10.8 | -4.9 | 8.8[16.7 µM]
C[C@@H]1CN([C@@H](C)CO)C(=O)c2cc(NC(=O)Nc3ccc(C(F)(F)F)cc3)ccc2O[C@H]1CN(C)Cc1ccc(Cl)c(Cl)c1 | -2.0[16.7 µM] | / | -125.3 | 3.6 | -8.2 | /
COc1ccc2c3c(n(C)c2c1)[C@@H](CO)N(C(=O)C1CCOCC1)CC31CCN(Cc2cccc(F)c2)CC1 | / | / | / | -24.1 | 25.7 | 69.9*[16.7 µM]
C[C@@H]1CN([C@@H](C)CO)C(=O)c2cc(NS(=O)(=O)c3ccc(F)cc3)ccc2O[C@@H](C)CCCCO[C@@H]1CN(C)C(=O)Nc1ccccc1 | 14.2[16.7 µM] | -4.7 | / | -1.5 | -4.1 | -56.1[16.7 µM]
Cc1cc(Nc2ccccc2)nc(NCc2ccccc2)n1 | / | 14.6 | / | -32.4 | -2.3 | 26.5
Cc1ccc(Nc2nc(N)nc(CCl)n2)c(C)c1 | / | 106.4* | / | -3.0 | 43.8 | 41.5
Cc1onc(-c2ccccc2)c1C(=O)OCCOc1ccccc1F | -14.7 | -12.5 | 4.6 | 0.8 | -7.3 | 12.2
C=CCN=C1CC(C)(C)C(C(=O)OC)C(O)=C1C(=O)CCC (configuration not stated) | 0.9 | -23.5 | / | 72.5* | 3.2 | -4.8
CCC(=O)N1[C@H](CO)[C@H](c2ccc(C3=CCCC3)cc2)[C@@H]1CNC(=O)CN(C)C | -7.1[16.7 µM] | -8.9 | -13.4 | -8.9 | 0.6 | /
C[C@@H]1CCCCO[C@H](CN(C)S(=O)(=O)c2cccs2)[C@@H](C)CN([C@@H](C)CO)C(=O)c2cc(NC(=O)Nc3ccc(C(F)(F)F)cc3)ccc2O1 | 3.3[16.7 µM] | 75.1* | -42.8 | -18.1 | 15.1 | -4.2[16.7 µM]
O=C(Nc1ccc(-c2nc3ccccc3o2)cc1)c1cc(-n2cnnc2)ccc1Cl | -5.3 | / | 1.4 | / | / | 57.5*
O=C(C1CC1)N1CCCCN2[C@@H](CO)[C@@H](c3ccc(-c4cccc(F)c4)cc3)[C@@H]2C1 | -25.3[16.7 µM] | 11.8 | / | -21.4 | -6.5 | /
Cc1ccc(N2CN(Cc3cccnc3)CNC2=S)c(C)c1 | / | 2.7 | / | 12.9 | / | 20.5
CN(C(=O)c1ccc(S(=O)(=O)c2cccc(Cl)c2)c([N+](=O)[O-])c1)C1CCCCC1 | -2.2 | 9.0 | / | -31.8 | / | 59.1*
C[C@H]1CN([C@@H](C)CO)S(=O)(=O)c2ccc(/C=C/c3ccccc3)cc2O[C@H]1CN(C)C(=O)Nc1cc(F)ccc1F | 3.8[16.7 µM] | 63.9* | -33.8 | 4.5 | 16.2 | 15.0[16.7 µM]
O=C(CN1C(=O)CSc2ccccc21)Nc1ccccc1C(=O)N1CCOCC1 | 3.3 | / | 90.2* | 0.4 | / | -20.5
CCCc1nc2sc3c(SCC(=O)NCc4ccco4)ncnc3c2c2c1CCC2 | -6.0 | / | 15.1 | 61.1* | / | -25.9
O=C(C[C@H]1C=C[C@@H](NC(=O)C2CCOCC2)[C@H](CO)O1)NCC1CC1 | 12.2[16.7 µM] | -5.1 | -10.8 | 11.7 | 0.6 | -3.5[16.7 µM]
O=C(CN(c1ccc(Cl)cc1)S(=O)(=O)c1ccc(Cl)c([N+](=O)[O-])c1)NCCc1ccc(F)cc1 | -0.2 | 11.1 | / | 5.2 | / | -9.4
Clc1ccc(-c2cc(CN3CCOCC3)no2)cc1 | -8.9 | -85.3 | 6.2 | 147.1* | -18.8 | -22.7
O=C(Nc1cc(Br)ccc1C(=O)NCc1cccc(O)c1)c1ccccc1 | / | 27.0 | / | / | 6.6 | -0.3[16.7 µM]
N#C[C@H]1[C@H](c2ccccc2-c2ccccc2)[C@H](CO)N1C(=O)NC1CCCCC1 | / | -6.0 | / | -19.2 | 4.7 | /
SMILES | miR-122 sensor | PAX8 inh HTS | Statin myotox sup | GSIS activator | EWS-Fli inh | Env fusion inh
COc1ccc(CN(C)C[C@@H]2Oc3ccc(NC(=O)Nc4ccc(C(F)(F)F)cc4)cc3C(=O)N([C@H](C)CO)C[C@@H]2C)cc1 | -8.5[16.7 µM] | / | -8.0 | 35.9 | 8.5 | 6.6[16.7 µM]
Cc1onc(C(=O)N2CCC(C(N)=O)CC2)c1-c1ccccc1Cl | 0.6 | -6.7 | 91.8* | / | / | -38.2
COCCNc1nc(NCCCN(C)C)c2sccc2n1 | -2.9 | -5.0 | 1.6 | 66.1* | 0.2 | 6.2
Cc1ccc(C(=O)NC2CCCCCCC2)c(Cl)c1 | 6.6 | 5.9 | -9.4 | 0.2 | 56.3* | -21.8
Cc1ccccc1-c1ccc2c(c1)O[C@@H](CN(C)C(=O)Nc1ccc(C(F)(F)F)cc1)[C@@H](C)CN([C@H](C)CO)S2(=O)=O | -19.1[16.7 µM] | -27.6 | 13.3 | -12.0 | 9.1 | -24.8[16.7 µM]
COc1cc(C(=O)O)ccc1O | -3.8 | -6.0 | 10.5 | -4.5 | -1.0 | 2.8
O=C1C(=Cc2ccc(Cl)cc2)Cc2ccccc21 | / | -81.2 | / | 12.2 | -60.5 | -95.2
C=CCSc1nnc(CSc2nc3sc4c(c3c(=O)[nH]2)CCCC4)n1-c1ccccc1 | 3.9 | / | 120.4* | / | / | /
